Results reported in PubChem BioAssay AID1259336 (Sattelle Laboratory, UCL Respiratory, Division of Medicine, …, 2017).
Calls of active or inactive are those of the source. Rule as the data show it: active = log2 fold change growth below about -1.8; inactive = the rest.

Test: C. elegans growth inhibition, whole organism, log2 fold change (AID 1259336);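 also: growth scored by imaging after five days at 20 °C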
Details: anthelmintic screen, active compounds read low

SMILES	log2 fold change growth
CC(C)(C)n1nc(Cc2cccc3ccccc23)c2c(N)ncnc21	-0.527 (inactive)
COc1cc(C2=NCCN2)ccc1-n1cc(-c2cccc(C3=NCCN3)c2)nn1	-0.901 (inactive)
Cc1ccc(S(=O)(=O)Nc2ccc(CN3CCN(C(=O)c4cccc(C#N)c4)CC3)cc2)cc1	0.152 (inactive)
CC(C)(C)c1ccc(N[C@@H]2CCCC[C@H]2NC(=O)c2ccco2)cc1	0.519 (inactive)
Brc1cncc(-c2cc(NCCCn3ccnc3)nc(-c3ccccc3)n2)c1	-1.17 (inactive)
Nc1ncc(-c2cn[nH]c2)cc1-c1nc2ncc(Cl)cc2[nH]1	-0.454 (inactive)
CN1CCN(c2nccc3[nH]c(-c4ccc(F)c(F)c4)nc23)CC1	-0.373 (inactive)
CC(C)(C)c1cnc(NC(=O)c2ccccc2O)s1	0.155 (inactive)
CC(C)(C)OC(=O)N1CCC(Cn2nc(-c3cnc4ccccc4c3)c3c(N)ncnc32)CC1	-0.248 (inactive)
O=C(Nc1ccc(F)c(-c2nc3ncc(-c4ccccc4)cc3[nH]2)c1)N1CCCC1	-5.81 (active)
CNC1C(OC2C(OC3C(O)C(O)C(N=C(N)N)C(O)C3N=C(N)N)OC(C)C2(O)C=O)OC(CO)C(O)C1O (centres undefined)	-0.00587 (inactive)
NS(=O)(=O)c1cncc(-c2ccc3nccc(-c4cn[nH]c4)c3n2)c1	-0.501 (inactive)
CNC(=O)c1nn(C)c2c1C(C)(C)Cc1cnc(Nc3ccc(N4CCN(C)CC4)cc3)nc1-2	0.103 (inactive)
CN1CCCC1CCO[C@](C)(c1ccccc1)c1ccc(Cl)cc1 (some centres undefined)	0.213 (inactive)
CC(=O)NC[C@@H]1CN(c2ccc(N3CCOCC3)c(F)c2)C(=O)O1	-0.257 (inactive)
Cc1cccnc1NC(=O)c1cccc(OCc2c(C)noc2C)c1	0.0511 (inactive)
C[C@H]1CS(=O)(=O)CCN1/N=C/c1ccc([N+](=O)[O-])o1	0.236 (inactive)
Cc1ccc2c(c1C)NC(=O)[C@]21NN=C(c2ccccc2)S1	-0.355 (inactive)
Cc1nnc(NC(=O)c2cn(-c3ccccc3)nc2-c2ccccc2C)o1	-0.302 (inactive)
Cc1ccc2oc(-c3cc(NC(=O)Cc4ccccc4)ccc3Cl)nc2c1	0.272 (inactive)

SMILES	log2 fold change growth
c1cncc(NCc2ccc(-c3cc4ccncc4cc3OC3CCNCC3)s2)c1	0.376 (inactive)
COc1cc(Br)cc2cc(C(=O)Nc3cccc(C(F)(F)F)c3)c(=O)oc12	0.421 (inactive)
CS(=O)(=O)Cc1nc2ccccc2oc1=O	-0.133 (inactive)
O=C(NCCN1CCCC1)c1cc(NCCCCN2CCC(F)(F)CC2)nc2ccc(Cl)cc12	0.489 (inactive)
c1csc(-c2cnc3sc(NCC4CCOCC4)nn23)c1	-0.257 (inactive)
Cc1cccc(Cn2ccc(NC(=O)c3ccc4c(c3)OCO4)n2)c1	-0.327 (inactive)
Clc1ccc(Cl)c(CO[C@H]2CCCC[C@@H]2n2ccnc2)c1	0.0539 (inactive)
O=C(Nc1c(O)cccc1-c1nc2c(C(=O)O)cccc2o1)c1cc(-c2ccccc2)on1	-0.772 (inactive)
Cc1cnc(N2CCN[C@@H](Cc3ccccc3)C2)nc1Oc1ccc(-n2ccnc2)cc1	0.245 (inactive)
C[C@H]1c2cccc(O)c2C(O)=C2C(=O)[C@]3(O)C(O)=C(C(N)=O)C(=O)[C@@H](N(C)C)[C@@H]3[C@@H](O)[C@@H]21	0.805 (inactive)
Cc1nn(C(=O)Nc2cccc(C(F)(F)F)c2)c(C)c1Sc1ncccn1	-0.494 (inactive)
COc1cncc(-c2cncc(N3CCN(c4ccncc4)CC3)n2)c1	-0.191 (inactive)
N#Cc1nc(-c2ccccc2F)oc1NCCc1ccccc1	-0.468 (inactive)
O=C(NCc1nnc2n1CCCCC2)c1ccc(-c2ccc(F)cc2)o1	0.174 (inactive)
O=C1Nc2ccc(Br)cc2[C@@]12NCCc1c2[nH]c2ccccc12	-0.19 (inactive)
CCN(CC)C(=O)N1CCN(C)CC1	0.355 (inactive)
O=C(C1CCN(c2nnc(-n3cccc3)s2)CC1)N1CCC(Cc2ccccc2)CC1	0.102 (inactive)
CS(=O)(=O)N1CCC(Cn2nc(Cc3cccc4ccccc34)c3c(N)ncnc32)CC1	-0.695 (inactive)
NCCN(C(=O)c1ccc(Cl)cc1Cl)c1ccc(OCc2ccc(Cl)cc2)cc1	-0.0401 (inactive)
